Hit rate of the full screen: of about 5,500 compounds, about 2,000 (36%) were called active. Inconclusive results (about 18%) are left out. Rule as the data show it: active = normalized growth mostly below about 0.91 (no sharp cut-off); inconclusive = no clear call, values can overlap the other calls; inactive = mostly above about 0.92. The list shows a part of the results.
Assay: chemical genetic growth profiling, strain panel (AID 1159580);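 also: tested at 20 µM; growth read once vehicle control cultures reached saturation at 30 °C; 1 = growth at the plate median or of vehicle wells; lower values mean less growth of the strain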
Conditions: growth OD

Measured: normalized growth

CNc1ccc(C(=O)CC(O)CCC(C)C2OC(=O)CC(O)CC(=O)CC(O)CC(O)CC(O)CC(O)CC3(O)CC(O)C(C(=O)OC)C(CC(OC4OC(C)C(O)C(N)C4O)/C=C/C=C/C=C/C=C/C=C/C=C/C=C/C2C)O3)cc1 (stereo unspecified)
inactive: S. cerevisiae deletion strains, locus YOL012C, strain htz1 0.225
active: S. cerevisiae deletion strains, locus YAL013W, strain DEP1, active compounds read low 0.0566 | S. cerevisiae deletion strains, locus YBR021W, strain FUR4, active compounds read low 0.0931 | S. cerevisiae deletion strains, locus YBR229C, strain ROT2, active compounds read low 0.0524 | S. cerevisiae deletion strains, locus YCL029C, strain bik1, active compounds read low 0.0837 | S. cerevisiae deletion strains, locus YDL035C, strain GPR1, active compounds read low 0.0535 | S. cerevisiae deletion strains, locus YDL074C, strain BRE1, active compounds read low 0.0938 | S. cerevisiae deletion strains, locus YDL101C, strain DUN1, active compounds read low 0.0651 | S. cerevisiae deletion strains, locus YDL134C, strain PPH21, active compounds read low 0.0946 | S. cerevisiae deletion strains, locus YDL185W, strain tfp1, active compounds read low 0.056 | S. cerevisiae deletion strains, locus YDL192W, strain arf1, active compounds read low 0.0619 | S. cerevisiae deletion strains, locus YDR101C, strain arx1, active compounds read low 0.0612 | S. cerevisiae deletion strains, locus YDR150W, strain NUM1, active compounds read low 0.0603 | S. cerevisiae deletion strains, locus YDR162C, strain NBP2, active compounds read low 0.0526 | S. cerevisiae deletion strains, locus YDR318W, strain mcm21, active compounds read low 0.0791 | S. cerevisiae deletion strains, locus YDR388W, active compounds read low 0.0583 | S. cerevisiae deletion strains, locus YDR502C, strain sam2, active compounds read low 0.0726 | S. cerevisiae deletion strains, locus YEL061C, strain CIN8, active compounds read low 0.133 | S. cerevisiae deletion strains, locus YER110C, active compounds read low 0.11 | S. cerevisiae deletion strains, locus YER155C, strain BEM2, active compounds read low 0.0648 | S. cerevisiae deletion strains, locus YER167W, strain BCK2, active compounds read low 0.0539 | S. cerevisiae deletion strains, locus YGL078C, strain dbp3, active compounds read low 0.0564 | S. cerevisiae deletion strains, locus YGL086W, strain mad1, active compounds read low 0.0591 | S. cerevisiae deletion strains, locus YGL248W, strain PDE1, active compounds read low 0.11 | S. cerevisiae deletion strains, locus YGR078C, strain PAC10, active compounds read low 0.0538 | S. cerevisiae deletion strains, locus YGR135W, strain pre9, active compounds read low 0.0705 | S. cerevisiae deletion strains, locus YGR229C, strain SMI1, active compounds read low 0.0606 | S. cerevisiae deletion strains, locus YGR252W, strain gcn5, active compounds read low 0.194 | S. cerevisiae deletion strains, locus YHR030C, strain SLT2, active compounds read low 0.0491 | S. cerevisiae deletion strains, locus YHR079C, strain IRE1 (second series), active compounds read low 0.0787 | S. cerevisiae deletion strains, locus YHR094C, strain hxt1, active compounds read low 0.119 | S. cerevisiae deletion strains, locus YHR129C, strain ARP1, active compounds read low 0.0557 | S. cerevisiae deletion strains, locus YHR200W, strain rpn10, active compounds read low 0.0615 | S. cerevisiae deletion strains, locus YIL066C, strain RNR3, active compounds read low 0.12 | S. cerevisiae deletion strains, locus YIL073C, strain SPO22, active compounds read low 0.63 | S. cerevisiae deletion strains, locus YIL125W, strain kgd1, active compounds read low 0.0582 | S. cerevisiae deletion strains, locus YIR030C, strain dcg1, active compounds read low 0.0683 | S. cerevisiae deletion strains, locus YJL095W, strain BCK1, active compounds read low 0.0555 | S. cerevisiae deletion strains, locus YJL134W, strain LCB3, active compounds read low 0.0513 | S. cerevisiae deletion strains, locus YJL168C, strain set2, active compounds read low 0.119 | S. cerevisiae deletion strains, locus YJL187C, strain SWE1 (second series), active compounds read low 0.0564 | S. cerevisiae deletion strains, locus YJR043C, strain POL32, active compounds read low 0.0719 | S. cerevisiae deletion strains, locus YJR075W, strain HOC1, active compounds read low 0.0687 | S. cerevisiae deletion strains, locus YKL009W, strain mrt4, active compounds read low 0.0698 | S. cerevisiae deletion strains, locus YKL068W, active compounds read low 0.0536 | S. cerevisiae deletion strains, locus YKL085W, strain MDH1 (second series), active compounds read low 0.0497 | S. cerevisiae deletion strains, locus YKL085W, strain MDH1, active compounds read low 0.0497 | S. cerevisiae deletion strains, locus YKL190W, strain CNB1, active compounds read low 0.0588 | S. cerevisiae deletion strains, locus YKR001C, strain vps1, active compounds read low 0.0648 | S. cerevisiae deletion strains, locus YLR039C, strain RIC1, active compounds read low 0.0872 | S. cerevisiae deletion strains, locus YLR058C, strain SHM2, active compounds read low 0.0574 | S. cerevisiae deletion strains, locus YLR102C, strain apc9, active compounds read low 0.0963 | S. cerevisiae deletion strains, locus YLR262C, strain YPT6, active compounds read low 0.0942 | S. cerevisiae deletion strains, locus YLR268W, strain sec22, active compounds read low 0.0696 | S. cerevisiae deletion strains, locus YLR330W, strain CHS5, active compounds read low 0.0514 | S. cerevisiae deletion strains, locus YLR342W, strain FKS1 (second series), active compounds read low 0.0823 | S. cerevisiae deletion strains, locus YLR371W, strain rom2, active compounds read low 0.0741 | S. cerevisiae deletion strains, locus YLR418C, strain cdc73, active compounds read low 0.0943 | S. cerevisiae deletion strains, locus YML016C, strain PPZ1, active compounds read low 0.136 | S. cerevisiae deletion strains, locus YML032C, strain rad52, active compounds read low 0.0764 | S. cerevisiae deletion strains, locus YML124C, strain tub3, active compounds read low 0.0593 | S. cerevisiae deletion strains, locus YMR078C, strain ctf18, active compounds read low 0.0766 | S. cerevisiae deletion strains, locus YMR223W, strain ubp8, active compounds read low 0.0693 | S. cerevisiae deletion strains, locus YMR263W, strain SAP30, active compounds read low 0.0638 | S. cerevisiae deletion strains, locus YMR307W, strain GAS1, active compounds read low 0.109 | S. cerevisiae deletion strains, locus YNL067W, strain RPL9B, active compounds read low 0.0557 | S. cerevisiae deletion strains, locus YNL128W, strain TEP1, active compounds read low 0.0601 | S. cerevisiae deletion strains, locus YNL153C, strain GIM3, active compounds read low 0.0467 | S. cerevisiae deletion strains, locus YNL233W, strain BNI4, active compounds read low 0.0536 | S. cerevisiae deletion strains, locus YNL250W, strain rad50, active compounds read low 0.0761 | S. cerevisiae deletion strains, locus YNL271C, strain bni1, active compounds read low 0.0615 | S. cerevisiae deletion strains, locus YNL298W, strain CLA4, active compounds read low 0.0597 | S. cerevisiae deletion strains, locus YNL307C, strain MCK1, active compounds read low 0.0706 | S. cerevisiae deletion strains, locus YNL322C, strain KRE1, active compounds read low 0.0507 | S. cerevisiae deletion strains, locus YNR052C, strain pop2, active compounds read low 0.0636 | S. cerevisiae deletion strains, locus YOL006C, strain TOP1, active compounds read low 0.132 | S. cerevisiae deletion strains, locus YOL147C, strain pex11, active compounds read low 0.0576 | S. cerevisiae deletion strains, locus YOR061W, strain CKA2, active compounds read low 0.0583 | S. cerevisiae deletion strains, locus YOR069W, strain VPS5, active compounds read low 0.0477 | S. cerevisiae deletion strains, locus YOR136W, strain idh2, active compounds read low 0.074 | S. cerevisiae deletion strains, locus YOR144C, strain elg1, active compounds read low 0.0585 | S. cerevisiae deletion strains, locus YOR184W, strain ser1, active compounds read low 0.075 | S. cerevisiae deletion strains, locus YOR316C, strain cot1, active compounds read low 0.1 | S. cerevisiae deletion strains, locus YPL055C, strain LGE1, active compounds read low 0.0726 | S. cerevisiae deletion strains, locus YPL241C, strain CIN2, active compounds read low 0.0521 | S. cerevisiae deletion strains, locus YPR119W, strain clb2, active compounds read low 0.0662 | S. cerevisiae deletion strains, locus YPR141C, strain kar3, active compounds read low 0.0657 | S. cerevisiae deletion strains, locus YPR163C, strain tif3, active compounds read low 0.0749 | S. cerevisiae deletion strains, locus YPR167C, strain met16, active compounds read low 0.0645 | S. cerevisiae deletion strains, strain wtn01, active compounds read low 0.061 | S. cerevisiae strains, strain wild type, active compounds read low 0.0494
